Tests used:
Experiment in all cases: thermal shift delta Tm vs DMSO control; higher = stronger stabilization (binding)
Details in all cases: 12.5 µM; protein concentration 2 µM
LOC_OS01G57100-cb003 = tested on: LOC_OS01G57100-cb003
Method in brief: (§1)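 Heating from 25°C to 95°C at 0.05°C/s, fluorescence was recorded for 19.5 μl wells of 2 μM E. coli-expressed, purified rice kinase domain in 100 mM potassium phosphate pH 7.5, 150 mM NaCl, 10% glycerol and 5 × SYPRO Orange with compound in DMSO. Boltzmann fits gave melting temperatures for this differential scanning fluorimetry assay. The shift reported is the mean of three replicates against the DMSO-only protein.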

LOC_OS01G60330-cb001 = tested on: LOC_OS01G60330-cb001
Method in brief: as §1

LOC_OS01G60700-cb002 = tested on: LOC_OS01G60700-cb002
Method in brief: as §1

LOC_OS01G63280-cb003 = tested on: LOC_OS01G63280-cb003
Method in brief: as §1

LOC_OS01G67340-cb003 = tested on: LOC_OS01G67340-cb003
Method in brief: as §1

LOC_OS01G70970-cb002 = tested on: LOC_OS01G70970-cb002
Method in brief: as §1

LOC_OS02G07810-cb001 = tested on: LOC_OS02G07810-cb001
Method in brief: as §1

LOC_OS02G08530-cb003 = tested on: LOC_OS02G08530-cb003
Method in brief: as §1

LOC_OS02G14120-cb001 = tested on: LOC_OS02G14120-cb001
Method in brief: as §1

LOC_OS02G17970-cb001 = tested on: LOC_OS02G17970-cb001
Method in brief: as §1

LOC_OS02G45750-cb003 = tested on: LOC_OS02G45750-cb003
Method in brief: as §1

LOC_OS02G54510-cb004 = tested on: LOC_OS02G54510-cb004
Method in brief: as §1

LOC_OS03G04050-cb001 = tested on: LOC_OS03G04050-cb001
Method in brief: as §1

LOC_OS03G12390-cb001 = tested on: LOC_OS03G12390-cb001
Method in brief: as §1

LOC_OS03G27990-cb004 = tested on: LOC_OS03G27990-cb004
Method in brief: as §1

LOC_OS03G50450-cb001 = tested on: LOC_OS03G50450-cb001
Method in brief: as §1

LOC_OS03G50810-cb003 = tested on: LOC_OS03G50810-cb003
Method in brief: as §1

LOC_OS04G35114-cb001 = tested on: LOC_OS04G35114-cb001
Method in brief: as §1

LOC_OS04G38480-cb003 = tested on: T1, LOC_OS04G38480-cb003
T1 sequence (whole entry): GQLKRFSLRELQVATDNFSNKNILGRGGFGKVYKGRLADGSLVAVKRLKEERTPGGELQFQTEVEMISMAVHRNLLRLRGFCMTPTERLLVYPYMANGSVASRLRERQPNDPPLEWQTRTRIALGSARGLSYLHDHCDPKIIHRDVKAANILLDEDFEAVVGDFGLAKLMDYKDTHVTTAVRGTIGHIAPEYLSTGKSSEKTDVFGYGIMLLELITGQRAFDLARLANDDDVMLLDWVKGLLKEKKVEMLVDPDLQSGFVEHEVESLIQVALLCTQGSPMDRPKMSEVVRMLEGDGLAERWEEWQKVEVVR
Method in brief: as §1

LOC_OS04G41100-cb001 = tested on: T2, LOC_OS04G41100-cb001
T2 sequence (whole entry): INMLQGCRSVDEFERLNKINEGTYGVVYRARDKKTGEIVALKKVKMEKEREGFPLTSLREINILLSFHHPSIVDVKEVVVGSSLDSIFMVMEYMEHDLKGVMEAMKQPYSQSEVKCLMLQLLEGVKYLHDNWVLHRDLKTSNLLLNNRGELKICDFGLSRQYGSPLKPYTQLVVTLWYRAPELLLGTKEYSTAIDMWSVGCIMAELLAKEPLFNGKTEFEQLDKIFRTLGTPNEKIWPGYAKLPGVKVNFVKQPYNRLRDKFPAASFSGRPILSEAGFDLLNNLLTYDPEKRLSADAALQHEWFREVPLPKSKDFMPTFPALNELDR
Method in brief: as §1
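Further: purified Escherichia coli-expressed rice kinase domain construct.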

| Compound | thermal shift delta Tm (LOC_OS01G57100-cb003) [°C] | thermal shift delta Tm (LOC_OS01G60330-cb001) [°C] | thermal shift delta Tm (LOC_OS01G60700-cb002) [°C] | thermal shift delta Tm (LOC_OS01G63280-cb003) [°C] | thermal shift delta Tm (LOC_OS01G67340-cb003) [°C] | thermal shift delta Tm (LOC_OS01G70970-cb002) [°C] | thermal shift delta Tm (LOC_OS02G07810-cb001) [°C] | thermal shift delta Tm (LOC_OS02G08530-cb003) [°C] | thermal shift delta Tm (LOC_OS02G14120-cb001) [°C] | thermal shift delta Tm (LOC_OS02G17970-cb001) [°C] | thermal shift delta Tm (LOC_OS02G45750-cb003) [°C] | thermal shift delta Tm (LOC_OS02G54510-cb004) [°C] | thermal shift delta Tm (LOC_OS03G04050-cb001) [°C] | thermal shift delta Tm (LOC_OS03G12390-cb001) [°C] | thermal shift delta Tm (LOC_OS03G27990-cb004) [°C] | thermal shift delta Tm (LOC_OS03G50450-cb001) [°C] | thermal shift delta Tm (LOC_OS03G50810-cb003) [°C] | thermal shift delta Tm (LOC_OS04G35114-cb001) [°C] | thermal shift delta Tm (LOC_OS04G38480-cb003) [°C] | thermal shift delta Tm (LOC_OS04G41100-cb001) [°C] |
| --- | --- | --- | --- | --- | --- | --- | --- | --- | --- | --- | --- | --- | --- | --- | --- | --- | --- | --- | --- | --- |
| O=C1Nc2ccccc2/C1=C1/Nc2ccccc2C1=O [Indirubin] | 0.93 | 1.8 | 2.12 | 0.55 | 0.71 | 0.76 | 1.4 | 1.85 | -0.51 | 0.97 | 2.07 | 0.45 | 0.62 | 0.59 | 0.23 | 0.08 | 1.48 | 3.86 | 0.97 | 0.98 |
| CC(=O)c1c(C)c2cnc(Nc3ccc(N4CCNCC4)cn3)nc2n(C2CCCC2)c1=O | -0.7 | 1.73 | 0.15 | -0.12 | 1.56 | 0.58 | -0.42 | 1.29 | 4.13 | 0.68 | 6.05 | 0.3 | 0.22 | 5.44 | 2.08 | 0.53 | 2.97 | 3.19 | 1.9 | 1.04 |
| CNCc1ccc(-c2cc(-c3nc(-c4ccc(S(=O)(=O)C(C)C)cc4)cnc3N)on2)cc1 | 1.41 | 0.91 | 1.58 | 0.5 | 0.06 | 0.3 | 2.33 | 1.56 | 2.23 | 1.43 | 2.46 | 0.28 | 0.32 | 0.54 | 0.33 | 0.34 | 0.97 | 4.33 | 1 | 0.22 |
| CCN(CC)CCNC(=O)c1c(C)[nH]c(/C=C2\C(=O)Nc3ccc(F)cc32)c1C [Sunitinib] | -0.24 | 9.23 | 0.91 | 0.49 | 4.15 | 6.85 | 0.37 | 4.95 | 7.49 | 0.22 | 0 | 0.62 | 0.04 | 7.93 | 7.62 | 3.43 | 7.56 | 11 | 3.55 | 0.46 |
| COc1cc2ncnc(Nc3ccc(O)c(Br)c3)c2cc1OC | 0.74 | 0.32 | 1.72 | 0.92 | 0.7 | 0.81 | 0.81 | 1.8 | 7.45 | 1.06 | 1.02 | 0.71 | 0.44 | 4.5 | 2.33 | -0.05 | 2.28 | 4.51 | 2.11 | 0.46 |
| COc1ccc(-c2cc3c(C)nc(N)nc3n([C@H]3CC[C@H](OCCO)CC3)c2=O)cn1 | 2.79 | 0.98 | 0.9 | 0.37 | 0.23 | 0.14 | 1.27 | 1.09 | 1.12 | 0.63 | 0.52 | 0.05 | 0.5 | 0.41 | 0.17 | 0.14 | 0.45 | 0.77 | 1.08 | 0.32 |
| CCN(C)S(=O)(=O)Nc1ccc(F)c(C(=O)c2c[nH]c3ncc(-c4cnc(C5CC5)nc4)cc23)c1F | 1.23 | 1.8 | 0.8 | 7.4 | 0.55 | 0.37 | 0.74 | 0.59 | -0.46 | 0.71 | 3.15 | 0.87 | 0.3 | 0.5 | 0.47 | 0.08 | 0.44 | 2.53 | 0.81 | 0.37 |
| Cc1ccc(-n2nc(C(C)(C)C)cc2NC(=O)Nc2ccc(OCCN3CCOCC3)c3ccccc23)cc1 [Doramapimod (BIRB 796)] | 1.19 | 1.27 | 0.98 | 1.11 | 0.16 | 0.56 | 0.89 | 0.89 | 0.95 | 0.9 | -1.12 | 0.33 | 0.33 | -0.03 | 0.31 | 0.1 | 0.01 | 0.68 | 0.95 | 0.9 |
| C=CC(=O)Nc1ccc(CN2C(=O)N(c3cc(OC)cc(OC)c3)Cc3cnc(Nc4ccc(N5CCN(C)CC5)cc4)nc32)cc1 | 3.1 | 0.63 | 2.43 | 0.9 | 0.61 | 1.17 | 1.48 | 1.77 | 2.28 | 1.39 | 1.47 | 1.08 | 0.74 | 0.1 | 0.49 | 0.33 | 0.75 | 1.29 | 2.8 | 0.83 |
| COc1cc(Nc2ncc(F)c(Nc3ccc4c(n3)N(COP(=O)(O)O)C(=O)C(C)(C)O4)n2)cc(OC)c1OC [Fostamatinib (R788)] | 4.42 | 6.53 | 0.92 | 0.09 | 1.18 | 3.04 | 0.54 | 3.76 | 11 | 0.23 | 4.51 | 2.89 | 0.44 | 7.17 | 2.16 | 10.5 | 3.97 | 3.46 | 4.1 | 0.47 |
| CN(C)S(=O)(=O)c1ccc2c(c1)/C(=C/c1cc3c([nH]1)CCCC3)C(=O)N2 | 6.51 | 10.9 | 1.5 | 7.86 | 11.3 | 5.65 | 1.5 | 5.64 | 13 | 1.69 | 0 | 1.15 | 0.65 | 0.26 | 0.61 | 0.97 | 0 | 0 | 6.35 | 0.43 |
| CN1C(=O)[C@@H](NC(=O)c2n[nH]c(Cc3ccccc3)n2)COc2ccccc21 | 0.85 | 0.1 | 0.2 | 0.29 | 0.17 | 0.41 | -0.03 | 0.55 | 0.71 | 0.62 | 0.85 | -0.02 | 0.45 | 0.81 | 0.38 | 0.66 | 0.57 | -0.51 | 2 | 0.34 |
| Cc1ncc(-c2ccnc(Nc3ccc(S(C)(=O)=O)cc3)n2)n1C(C)C | 1.7 | 2.38 | 1.21 | 4.42 | 1.74 | 1.45 | 1.42 | 2.22 | 5.76 | 1.78 | 4.52 | 0.65 | 0.19 | 3.93 | 0.85 | 0.58 | 1.7 | 1.83 | 2.87 | 4.97 |

Source: the supplement of paper PMC9694430
